Compound activity as filed in PubChem.
Rows were chosen to be rich in hits. Some 10% of all compounds tested hit in one or more screens of this group.
RORg inh: blocks mouse ROR gamma transcriptional activity; P51450; Drosophila S2 Gal4-RORgamma UAS-luciferase reporter, 20 h; Potency, µM (doses to about 53.6 µM), for the others: at the highest dose activity change, negative = inhibition, usual class: inhibitors; hit rate 5.4% among 310,000; also: % is scaled to controls: 0 for no effect and ±100 for the full control effect; nearly all actives have a fitted effect of over 60% in size
Target sequence (P51450 whole entry, looked up, the tested form may be a part): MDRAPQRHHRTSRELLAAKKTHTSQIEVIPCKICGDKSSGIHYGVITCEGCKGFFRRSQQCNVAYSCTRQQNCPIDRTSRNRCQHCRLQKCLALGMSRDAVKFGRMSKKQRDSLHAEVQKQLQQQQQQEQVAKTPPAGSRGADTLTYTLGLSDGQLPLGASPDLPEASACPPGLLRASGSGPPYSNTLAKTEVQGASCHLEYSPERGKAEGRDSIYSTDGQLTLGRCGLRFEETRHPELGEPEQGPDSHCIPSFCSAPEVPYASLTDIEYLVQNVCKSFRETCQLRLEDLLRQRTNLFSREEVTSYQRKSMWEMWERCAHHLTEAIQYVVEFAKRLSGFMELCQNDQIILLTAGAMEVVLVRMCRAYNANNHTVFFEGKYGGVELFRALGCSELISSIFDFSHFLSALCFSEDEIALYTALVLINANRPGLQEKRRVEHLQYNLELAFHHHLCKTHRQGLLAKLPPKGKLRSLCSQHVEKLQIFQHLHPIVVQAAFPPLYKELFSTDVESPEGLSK
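Using a luciferase readout, inhibitors were identified by reduced reporter activity in Drosophila cells coexpressing a copper-inducible Gal4–ROR gamma fusion and UAS-driven Photinus luciferase, incubated 20 hr after 700 uM copper sulfate.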
ELG1 DNA repair: ELG1-dependent DNA repair inhibition; HEK293T ELG1-luciferase reporter, luminescence, 16 h; DNA damage induced by 5-fluorouridine; hit rate 2.3% among 330,000; Potency, µM (titrated, usually from 46.1 µM), for the others: at the highest dose activity change, negative = inhibition, most hits filed as inhibitors; also: % is scaled to controls: 0 for no effect and ±100 for the full control effect; nearly all actives have a fitted effect of over 55% in size
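5-Fluorouridine DNA damage + compound/DMSO, 2,000 cells/well, 16 h, 37 °C/5% CO2. ONE-Glo, 30 min RT, luminescence. Readout = decrease in reporter signal.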
VP16 counter: inhibits Gal4-VP16 luciferase reporter, ROR gamma counter-screen. Drosophila S2 Gal4-VP16 UAS-luciferase, luminescence, 20 h. Potency, µM (titrated, usually from 53.6 µM), without a hit: at the top dose activity, negative = inhibition, usual class: inhibitors. hit rate 3.5% among 310,000;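 also: Gal4-VP16 expression switched on by copper sulfate through the metallothionein promoter; % is scaled to controls: 0 for no effect and ±100 for the full control effect; nearly all actives have a fitted effect of over 50% in size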
MCF10A rerep: inducers of DNA re-replication in MCF 10A breast cells; MCF 10A DNA re-replication, Hoechst nuclear intensity, 48 h; Potency, µM (series often up to 46.1 µM), inactives show top-dose activity, positive = re-replication, actives largely listed as activators; hit rate 2.9% among 350,000; AID 624296; also: % of control where 0% means no effect; nearly all actives have a fitted effect of over 50% in size
SW480 rereplic: inducers of DNA re-replication in SW480 colon cancer cells | AID 624297 | hit rate 1.8% among 340,000 | SW480 DNA re-replication, Hoechst DNA content imaging, 48 h | Potency, µM (series often up to 46.1 µM), without a hit: at the top dose re-replication activation, usual class: activators; also: % of control where 0% means no effect; nearly all actives have a fitted effect of over 55% in size
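Image-based DNA-content assay: after two days of treatment, nuclei were labelled with the DNA dye Hoechst and imaged, and hits were compounds raising the count of nuclei showing high fluorescence intensity.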
* marks the source's active call; other numbers are inactive results; u = inconclusive; x = no result shown; [ ] = remark or other dose. Calls follow the shape of the dose curve; as a rule, active = well fitted curve in the direction sought with a large enough effect; inconclusive = small, poorly fitted or top-dose-only effect, or another doubt; inactive = no such curve, though single readings can be large; an effect the other way counts as inactive or inconclusive. Potency is read from the fitted curve at half-maximal effect.

SMILES | RORg inh | ELG1 DNA repair | VP16 counter | MCF10A rerep | SW480 rereplic
CCN(c1ccccc1)S(=O)(=O)c1ccc(C(=O)Nc2ncccc2O)cc1 | 20µM* | -3% | u | 13% | -1%
Cn1c(=O)c([N+](=O)[O-])c(N2CCSCC2)c2ccccc21 | 14% | u | u | 0% | -12%
CCN(CC(=O)Nc1sc2c(c1C#N)CCCC2)Cc1nc2ccccc2c(=O)[nH]1 | 5.6µM* | 15µM* | u | 3% | -1%
COCCn1c(C)cc(C2=NNC(=Nc3ccccc3)SC2)c1C | -3% | u | 5% | 10% | 3%[9.22 µM]
Cc1ccc(OCCCC(=O)Nc2cc(S(=O)(=O)N3CCOCC3)ccc2N2CCOCC2)cc1 | x | -5% | x | 0% | 1%
CN(C)S(=O)(=O)c1cccc(NC(=O)COc2ccc(C(=O)c3ccccc3)cc2)c1 | u | 13µM* | u | u | -1%
O=C1/C(=C/c2cccnc2)SC(=S)N1N1CCOCC1 | -43% | 0% | -14% | 1% | -3%
CC(C)OC(=O)c1ccc(NC(=O)c2ccco2)cc1 | u | u | 1% | 30% | 3%
CCOC(=O)CNC(=O)CSc1nc(N)cc(N)n1 | -19% | -7% | 6% | 7% | -13%
COc1cccc(/C=N/NC(=O)CNC(=O)/C=C\c2ccccc2)c1O | 2.5µM* | 0% | 3.2µM* | 0% | -4%
Cc1cccc(NC(=S)NNC(=O)COc2ccc(Cl)cc2Cl)c1 | 4.5µM* | u | 2.8µM* | 15% | -5%
CC12CCC(=O)N1C(C(=O)NNC(=O)c1ccccc1Cl)CS2 (stereo unspecified) | x | 10% | x | 10% | -1%
Cc1ccc(NC(=O)C2=C(O)CCn3c2nc2ccccc23)cc1 | 4.5µM* | -10% | 5.6µM* | -6% | 0%
CN=C(NC#N)Nc1ccc(C2=NNC(=O)C[C@@H]2C)cc1 | -1% | x | -9% | x | x
COc1ccc(/C=N/Nc2ncc(C(F)(F)F)cc2Cl)c(OC)c1OC | 2.8µM* | 16% | 7.9µM* | 17% | -7%
CCn1c(SCC(=O)N2CCN(c3ccccc3)CC2)nnc1-c1ccoc1C | 18% | 16µM* | -2% | u | 3%
O=C(Nc1nc2ccc(F)cc2s1)c1cccc(S(=O)(=O)N2CCc3ccccc32)c1 | u | u | -29% | -32% | -34%
Cc1cc(/C=N/n2c(COc3ccccc3C)nc3ccccc3c2=O)c(O)c([N+](=O)[O-])c1 | 14µM* | 3% | 35µM* | 10% | 13µM*
COc1ccc(-n2c(-c3ccc(Br)cc3)c[n+]3c2CCC3)cc1 | 4% | 1.8µM* | 0% | u | 2%
N/C(=N\NC(=O)c1ccccc1Cl)c1cc2ccccc2oc1=O | 14µM* | u | u | -3% | -2%
CCn1cc(Cl)c(C(=O)Nc2c(C)nn(Cc3c(F)c(F)c(F)c(F)c3F)c2C)n1 | x | -6% | x | -2% | -4%
C=CCn1c(SCC(=O)N2CCc3ccccc3C2)nc2ccccc2c1=O | 45% | -30% | -4% | u | 0%
FC(F)(F)c1ccc(NC(=S)NCc2ccccc2)cc1 | 4.5µM* | -14% | u | u | 9%
Cn1c(NC(=O)c2ccc(F)cc2)nc2ccccc21 | 0.45µM* | u | 1.3µM* | 0% | u
COc1cccc2[nH]c3c(N4CCC(C)CC4)ncnc3c12 | -3% | u | -22% | 17% | -1%
SMILES | RORg inh | ELG1 DNA repair | VP16 counter | MCF10A rerep | SW480 rereplic
CCn1c(O)c(N=Nc2ccc3ccccc3n2)c2ccccc21 | u | u | 3% | -2% | -1%
Oc1[nH]c2ccc(Br)cc2c1N=NC(=S)NCC1CCCO1 (stereo unspecified) | 1.4µM* | u | u | -6% | 14%
FC(F)(F)c1cccc(Nc2cc(-c3ccccc3)nc3ncnn23)c1 | 2µM* | -5% | -11% | -2% | -2%
CCn1c(SCC(=O)c2ccc(C)cc2)nnc1-c1ccoc1C | u | 9% | 16µM* | 3% | -6%
Cc1ccc(CN2CC(C(=O)N3CCN(c4ccccc4Cl)CC3)CC2=O)cc1 (stereo unspecified) | x | u | x | 10% | -12%
CCn1cc(C2=NC(CC(C)C)CO2)c2ccccc21 (stereo unspecified) | 4µM* | -4% | u | u | u
COc1cccc(-c2nc(CS(=O)(=O)CC(=O)NCCc3ccc(OC)cc3OC)c(C)o2)c1 | 0% | 23µM* | -6% | 3% | -2%
CN(C)S(=O)(=O)c1ccc(NC(=O)Cn2nc(-c3ccc4c(c3)OCCO4)ccc2=O)cc1 | x | x | x | 70% | 18µM*
CCOC(=O)c1sc(NC(=O)C2CC2)cc1C | u | 8% | 38% | 9% | -4%
COc1ccc(/C=N/Nc2cc(C)nc(-n3nc(C)cc3C)n2)c(OC)c1 | 0.2µM* | -1% | 0.28µM* | u | u
O=C(NC(=S)Nc1ccccc1N1CCOCC1)c1ccc(Br)cc1 | x | u | x | 12% | -8%
Cc1ccccc1CSc1nc2n(n1)C(c1cccs1)C1=C(CCCC1=O)N2 (stereo unspecified) | 6% | -28% | 2% | 26µM* | u
CCCn1c(CN2CCN(C(=O)OCC)CC2)nc2cc(NC(=O)CC)ccc21 | 19% | u | 2% | 16µM* | 6.5µM*
CCn1c(CSCc2ccc(C)cc2)nnc1SCC(=O)N1CCN(c2ccccc2)CC1 | -21% | 18µM* | -1% | -1% | u
C=CCOc1cccc(C(=O)/C=C2/C(=O)Nc3ccccc32)c1 | 13µM* | 15% | u | 5.8µM* | u
Cc1cccc(C(=O)NC(C(=O)Nc2nc(-c3ccccn3)cs2)C(C)C)c1 (stereo unspecified) | 7.9µM* | 2.9µM* | u | 17% | -4%
COC(=O)c1ccc(NC(=O)c2cc(-c3ccccn3)nc3ccccc23)cc1 | -15% | -9% | -7% | 12% | -20%
O=C(CCc1n[nH]c(=O)[nH]c1=O)N/N=C/c1ccco1 | 5% | 7% | -10% | 5% | -15%
COc1cc2ccccc2cc1C(=O)N(CCN(C)C)c1nc2ccc(Br)cc2s1 | -22% | -12% | -3% | u | 23µM*
O=C(CCNC(=O)c1ccccc1Cl)Nc1cccc(S(=O)(=O)N2CCCCC2)c1 | x | u | x | 6% | -6%
CSC1=NC2(CCCCC2)CC12C=CC(=O)C=C2 | 7% | u | -1% | 1% | 0%
CCc1ccc(Nc2nnc(SCC(=O)NC(=O)c3cccn3C)s2)cc1 | u | u | 4%[10 µM] | 18µM* | u
C/C(=N\NC(=O)c1ccc([N+](=O)[O-])cc1)c1cc2ccccc2oc1=O | 16µM* | 12% | u | 10% | u
CC(=O)C1(O)C(C)CC2C3CC=C4CC(O)CCC4(C)C3CCC21C (stereo unspecified) | x | x | x | -1% | -6%
